# “And” between values parts separate entries of the source, which are not always exact repeats. Identical values can stand only once. Inconclusive results are not listed. Entries that show only a call come without a potency. Some compounds were tested as several samples or in several runs, with calls that do not always agree. The source made the active and inactive calls. Unless noted, calls come from the whole dose curve; as a rule, active = well fitted curve in the direction sought with a large enough effect in the repeat runs; inconclusive = weak or mixed curves; inactive = no such curve, though single readings can be large; an effect the other way counts as inactive or inconclusive.
# Assays:
# [1] = biological target: Retinoic acid receptor RXR-alpha (Homo sapiens) (UniProt P19793); experiment: qHTS assay to identify small molecule agonists of the RXR signaling pathway (AID 1159527; calls by dose curve; note: nearly all actives have a fitted effect of over 35% in size; note: potency is the fitted concentration of half-maximal effect)
# Chain of Retinoic acid receptor RXR-alpha (Homo sapiens) (P19793 whole entry, looked up): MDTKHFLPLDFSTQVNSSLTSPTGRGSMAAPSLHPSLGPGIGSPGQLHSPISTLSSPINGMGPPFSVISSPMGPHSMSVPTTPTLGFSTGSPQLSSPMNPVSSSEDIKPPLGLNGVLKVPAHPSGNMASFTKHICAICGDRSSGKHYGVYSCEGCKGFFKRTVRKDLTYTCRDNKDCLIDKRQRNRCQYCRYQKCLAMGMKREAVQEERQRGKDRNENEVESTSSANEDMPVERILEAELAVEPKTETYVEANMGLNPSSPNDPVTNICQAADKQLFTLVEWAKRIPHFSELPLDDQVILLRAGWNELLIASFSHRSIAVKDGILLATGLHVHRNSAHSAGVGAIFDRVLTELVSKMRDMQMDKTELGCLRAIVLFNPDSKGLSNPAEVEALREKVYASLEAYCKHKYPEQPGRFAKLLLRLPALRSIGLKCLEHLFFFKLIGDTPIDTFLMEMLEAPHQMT
# In short: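 qHTS of the Tox21 10K library in GeneBLAzer RXR-alpha HEK 293T cells carrying a beta-lactamase reporter […]; 16 hr treatment, 9-cis retinoic acid as agonist control, FRET read-out.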
# [2] = qHTS assay to identify small molecule agonists of the RXR signaling pathway - cell viability counter screen (AID 1159529); note: nearly all actives have a fitted effect of over 50% in size; note: potency is the fitted concentration of half-maximal effect
# In short: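 Cell viability is measured by CellTiter-Glo luminescence, 30 min at room temperature, in wells already read for beta-lactamase. Engineered HEK 293T cells (RXR-alpha-UAS-bla) are dosed 16 hr at 37 C. Tetraoctyl ammonium bromide serves as positive control.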
# [3] = qHTS assay to identify small molecule antagonists of the retinoid acid receptor (RAR) signaling pathway - cell viability counter screen (AID 1159551); note: nearly all actives have a fitted effect of over 35% in size; note: potency is the fitted concentration of half-maximal effect
# In short: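 C3RL4 RARE-luciferase cells, 1,000/well, incubated overnight, then dosed with compound plus 1 uM retinol (final). After 6 hr at 37 C, viability read by CellTiter-Glo ATP luminescence following 30 min at room temperature.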
# [4] = qHTS assay to identify small molecule antagonists of the retinoic acid receptor (RAR) signaling pathway (AID 1159552; note: nearly all actives have a fitted effect of over 50% in size; note: potency is the fitted concentration of half-maximal effect)
# In short: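 Quantitative HTS in C3RL4 RARE-luciferase reporter cells. Compounds were added with 1 uM (final) retinol; luminescence was read after 6 hr.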
# [5] = qHTS assay to identify small molecule agonists of the retinoic acid receptor (RAR) signaling pathway (AID 1159553); note: potency is the fitted concentration of half-maximal effect
# In short: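 C3RL4 RARE-luciferase cells were seeded at 1,000/well and grown overnight at 37 C, then exposed to compounds for 6 hr at 37 C, 5% CO2. Luciferase reagent was added and luminescence was read after 30 min at room temperature.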
# [6] = qHTS assay to identify small molecule antagonists of the estrogen related receptor (ERR) signaling pathway - cell viability counter screen (AID 1224818); note: series mostly up to about 46 µM
# In short: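 ERR cells, 2,000 per well, compound added after 6 h and incubated 17.5 h at 37 C. Viability read by CellTiter-Fluor fluorescence after a further 30 min at 37 C.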
# [7] = qHTS assay to identify small molecule antagonists of the estrogen related receptor signaling pathway with the pleiotropic PPARgamma coactivator (PGC) cell viability counter screen (AID 1224822; note: series mostly up to about 46 µM)
# In short: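 PGC/ERR cells rested 6 h, then compound-treated 17.5 h at 37 C. CellTiter-Fluor added for 30 min at 37 C, viability measured by fluorescence intensity.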
# [8] = qHTS assay to identify small molecule agonists of the estrogen related receptor (ERR) signaling pathway (AID 1224820)
# In short: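 ERR reporter cells (NTP line) plated 2,000/well, incubated 6 h at 37 C/5% CO2, then pinned with compounds in DMSO and held 18 h at 37 C. One-Glo added; luminescence read after 30 min at room temperature.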
# [9] = tested on: estrogen-related receptor alpha (ERRalpha) with PGC-1alpha coactivator, human; experiment: qHTS assay to identify small molecule antagonists of the estrogen related receptor signaling pathway with the pleiotropic PPARgamma coactivator (PGC) (AID 1224821; calls by dose curve; note: nearly all actives have a fitted effect of over 50% in size; note: potency is the fitted concentration of half-maximal effect)
# In short: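 Cells engineered for PGC/ERR signalling (line from NTP) were plated 6 h at 37 C/5% CO2, then exposed to DMSO-dissolved compound for 18 h at 37 C. Luciferase activity was read by One-Glo luminescence after 30 min at room temperature.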
# [10] = qHTS assay to identify small molecule antagonists of the estrogen related receptor (ERR) signaling pathway (AID 1224819; note: potency is the fitted concentration of half-maximal effect; nearly all actives have a fitted effect of over 50% in size)
# In short: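 ERR reporter cell line (NTP) plated at 2,000 cells/well, settled 6 h at 37C/5% CO2, then exposed to LOPAC compounds for 18 h at 37C. One-Glo luciferase luminescence read after 30 min at room temperature.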
smiles,measurement,setting,value
Cc1cc(O)cc(C)c1Cl,Potency,[1],inactive
same,Potency,[2],inactive
same,Potency,[3],inactive
same,Potency,[4],inactive
same,Potency,[5],inactive
Oc1c(Cl)cc(Cl)c(Cl)c1Cl,Potency,[1],inactive
same,Potency,[2],15.2 µM (active) and 13.8 µM (active)
same,Potency,[3],inactive
same,Potency,[4],inactive
same,Potency,[5],inactive
CC1Cc2ccccc2N1NC(=O)c1ccc(Cl)c(S(N)(=O)=O)c1 (configuration not stated),Potency,[1],inactive
same,Potency,[2],inactive
same,Potency,[3],inactive
same,Potency,[4],inactive
same,Potency,[5],inactive
C=C(C#N)C(=O)OCC,Potency,[1],inactive
same,Potency,[2],inactive
same,Potency,[3],inactive
same,Potency,[4],inactive
same,Potency,[5],inactive
COC(=O)c1ccccc1O,Potency,[2],43.8 µM (active) and inactive
same,Potency,[3],inactive
same,Potency,[4],inactive
same,Potency,[5],inactive
Cc1cc(Cc2ccc(N)c(C)c2)ccc1N,Potency,[2],inactive
same,Potency,[3],inactive
same,Potency,[5],inactive
CC1=C(CC(=O)O)c2cc(F)ccc2/C1=C\c1ccc(S(C)=O)cc1 (configuration not stated),Potency,[2],inactive
same,Potency,[3],inactive
same,outcome,[6],inactive
same,outcome,[7],inactive
C=C(C)C(=O)OCCCCCCCCCCCC,Potency,[1],inactive
same,Potency,[2],inactive
same,Potency,[3],inactive
same,Potency,[5],inactive
CC1COc2ccccc2N1C(=O)C(Cl)Cl (configuration not stated),Potency,[2],inactive
same,Potency,[3],inactive
Oc1ccc2ccccc2c1N=Nc1ccccc1,Potency,[1],inactive
same,Potency,[3],inactive
same,Potency,[4],inactive
same,Potency,[5],12.2 µM (active)
O=S(=O)(Oc1ccc(Cl)cc1Cl)c1ccccc1,Potency,[2],inactive
same,Potency,[3],inactive
same,Potency,[4],inactive
same,Potency,[5],68.6 µM (active)
CCCCCCCCCC(=O)O,Potency,[2],inactive
same,Potency,[3],inactive
same,Potency,[4],inactive
same,Potency,[5],inactive
Nc1cc(-c2ccncc2)c[nH]c1=O,Potency,[1],inactive
same,Potency,[2],inactive
same,Potency,[3],inactive
same,Potency,[5],inactive
CN(CCOc1ccc(CC2SC(=O)NC2=O)cc1)c1ccccn1 (configuration not stated),Potency,[2],inactive
same,Potency,[3],inactive
CC(C)NCC(O)COc1cccc2ccccc12 (configuration not stated),Potency,[1],inactive
same,Potency,[2],inactive
same,Potency,[3],inactive
same,Potency,[5],inactive
same,outcome,[6],inactive
same,outcome,[7],inactive
CC(C)n1c(/C=C/[C@@H](O)C[C@@H](O)CC(=O)O)c(-c2ccc(F)cc2)c2ccccc21,Potency,[1],inactive
same,Potency,[3],inactive
Cc1ccc(C(=O)O)o1,Potency,[2],inactive
same,Potency,[3],inactive
CN(C)c1ccc(C(=N)c2ccc(N(C)C)cc2)cc1,Potency,[2],inactive
same,Potency,[5],41.6 µM (active)
CCc1ccccc1O,Potency,[1],5.47 µM (active) and inactive
same,Potency,[2],inactive
same,Potency,[3],inactive
same,Potency,[5],inactive
NCCc1ccc(O)c(O)c1,Potency,[1],inactive
same,Potency,[2],inactive
same,Potency,[3],inactive
same,outcome,[6],inactive
O=C(c1ccc(O)cc1)c1ccc(O)cc1O,Potency,[5],inactive
c1ccc2ccccc2c1,Potency,[2],inactive
same,Potency,[3],inactive
same,Potency,[5],inactive
c1ccc2[nH]cnc2c1,Potency,[1],inactive
same,Potency,[2],inactive
same,Potency,[3],inactive
same,Potency,[5],inactive
Clc1ccc(Cl)c(Cl)c1Cl,Potency,[2],inactive
same,Potency,[3],inactive
Cc1cc(O)c2c(c1)C(=O)c1cc(O)cc(O)c1C2=O,Potency,[1],inactive
same,Potency,[2],inactive
same,Potency,[3],inactive
same,Potency,[5],9.47 µM (active)
same,Potency,[8],inactive
same,Potency,[9],inactive
Cc1cc(NS(=O)(=O)c2ccc(N)cc2)no1,Potency,[2],inactive
same,Potency,[3],inactive
same,Potency,[5],inactive
O=[N+]([O-])c1cc(N(CCO)CCO)ccc1NCCO,Potency,[1],inactive
same,Potency,[2],inactive
same,Potency,[3],48.5 µM (active) and 48.6 µM (active)
same,Potency,[5],inactive
CCCCC(CC)C(=O)OCCOCCOCCOC(=O)C(CC)CCCC (configuration not stated),Potency,[1],inactive
same,Potency,[2],inactive
same,Potency,[3],inactive
same,Potency,[5],inactive
NS(=O)(=O)c1cc2c(cc1Cl)NC=NS2(=O)=O,Potency,[1],inactive
same,Potency,[2],inactive
same,Potency,[3],inactive
same,Potency,[5],inactive
same,outcome,[6],inactive
same,outcome,[7],inactive
C=C1CC[C@H](O)CC1=C/C=C1\CCC[C@]2(C)[C@@H]([C@H](C)/C=C/[C@H](C)C(C)C)CC[C@@H]12,Potency,[2],24.5 µM (active)
same,Potency,[3],inactive
same,Potency,[5],61.1 µM (active)
Nc1c(S(=O)(=O)O)cc(Br)c2c1C(=O)c1ccccc1C2=O,Potency,[2],inactive
same,Potency,[3],inactive
same,Potency,[4],inactive
same,Potency,[5],inactive
CS(=O)(=O)Nc1ccc([N+](=O)[O-])cc1Oc1ccccc1,Potency,[1],inactive
same,Potency,[2],inactive
same,Potency,[3],inactive
same,Potency,[8],inactive
same,outcome,[7],inactive
CC1=C(/C=C/C(C)=C/C=C/C(C)=C/CO)C(C)(C)CCC1,Potency,[2],inactive
same,Potency,[3],inactive
same,Potency,[5],13.9 µM (active) and 32.3 µM (active)
Cc1ccc(N)c(S(=O)(=O)O)c1,Potency,[1],inactive
same,Potency,[2],inactive
same,Potency,[3],inactive
same,Potency,[5],inactive
CC(C)(C)C1CCC(O)CC1 (configuration not stated),Potency,[1],inactive
same,Potency,[2],inactive
same,Potency,[3],inactive
same,Potency,[5],inactive
CC1(C)CC(N=C=O)CC(C)(CN=C=O)C1 (configuration not stated),Potency,[1],inactive
same,Potency,[2],inactive
same,Potency,[3],inactive
same,Potency,[5],inactive
S=c1nc[nH]c2nc[nH]c12,Potency,[2],3.01 µM (active)
same,Potency,[4],inactive
same,Potency,[5],inactive
CC(=O)[C@@]1(O)CC[C@H]2[C@@H]3CCC4=CC(=O)CC[C@]4(C)[C@H]3CC[C@@]21C,Potency,[2],inactive
same,Potency,[3],inactive
same,Potency,[5],inactive
same,outcome,[6],inactive
same,outcome,[7],inactive
Oc1ccc2ccccc2c1,Potency,[1],inactive
same,Potency,[2],inactive
same,Potency,[3],inactive
same,Potency,[5],inactive
COC(=O)Nc1nc2ccc(Sc3ccccc3)cc2[nH]1,Potency,[2],inactive
same,Potency,[3],inactive
O=C1N=C(O)CN1/N=C/c1ccc(-c2ccc([N+](=O)[O-])cc2)o1,Potency,[2],inactive
same,Potency,[3],inactive
CC#C[C@]1(O)CC[C@H]2[C@@H]3CCC4=CC(=O)CCC4=C3[C@@H](c3ccc(N(C)C)cc3)C[C@@]21C,Potency,[2],inactive
same,Potency,[3],inactive
same,Potency,[4],27.3 µM (active) and 26.6 µM (active)
same,outcome,[6],inactive
same,Potency,[10],22 µM (active)
same,Potency,[8],inactive
same,Potency,[9],21.1 µM (active)
OCC1CCCO1 (configuration not stated),Potency,[2],inactive
same,Potency,[3],inactive
same,Potency,[4],inactive
same,Potency,[5],inactive

# From PubChem BioAssay (Tox21)
